The experiment has as its target Pantothenate synthetase (Mycobacterium tuberculosis (strain ATCC 25618 / H37Rv)) (UniProt P9WIL5). Description: Recombinant Mtb pantothenate synthetase (PanC) inhibitors, coupled enzyme, confirmatory (AID 375).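 Further: 0% = full reaction with vehicle and 100% = no enzyme background.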 The following applies: coupled enzyme assay; at 10 µM, hits give high values.

For 101 compounds, inhibition results are on record in PubChem BioAssay.

Usually inhibition stands for the share of the control response that was lost under treatment.

A number with no mark means an inactive call. How the calls were made is not given here.

Chain of Pantothenate synthetase (Mycobacterium tuberculosis (strain ATCC 25618 / H37Rv)) (P9WIL5 whole entry, looked up): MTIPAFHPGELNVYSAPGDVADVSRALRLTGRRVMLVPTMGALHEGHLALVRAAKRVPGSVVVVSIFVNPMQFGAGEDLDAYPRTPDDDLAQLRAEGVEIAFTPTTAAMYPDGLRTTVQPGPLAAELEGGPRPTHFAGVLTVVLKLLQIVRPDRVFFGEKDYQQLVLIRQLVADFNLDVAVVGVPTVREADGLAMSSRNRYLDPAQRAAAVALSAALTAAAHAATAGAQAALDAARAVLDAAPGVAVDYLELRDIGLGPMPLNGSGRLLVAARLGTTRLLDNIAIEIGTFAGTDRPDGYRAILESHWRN

For `CCC1CCCCN1S(=O)(=O)c1ccc(C(=O)Nc2nnc(-c3cccs3)o2)cc1` (stereo unspecified), the inhibition was 2%.

Take `COc1ccc(Br)cc1-c1noc(-c2ccccc2)n1`: the inhibition was 4%.

As to `CC1(C)C2CCC1(C)C(OC(=O)CSc1nc(N)cc(=O)[nH]1)C2` (stereo unspecified), the inhibition is 0%.

Consider `COCCn1c(CN2CCN(c3ccccc3F)CC2)nc2c1c(=O)n(C)c(=O)n2C`, for which the inhibition was 6%.

Take `CCOC(=O)C(NC(C)=O)(NS(=O)(=O)c1ccccc1)C(F)(F)F` (stereo unspecified): the inhibition is 2%.

In the case of `O=C(c1ccco1)N1CCN(C(=O)c2cc3c(s2)-c2ccccc2OC3)CC1`, the inhibition was 11%.

In the case of `CCC(C)NC(=O)CSC1=Nc2ccccc2C2=NC(CC(=O)NCc3ccccc3)C(=O)N12` (stereo unspecified), the inhibition is 0%.

Take `CCN(CC)CC(=O)Nc1ccc(-c2nc3cc(NC(=O)CN(CC)CC)ccc3o2)cc1`: the inhibition was 7%.

Regarding `OC(CNCC1COc2ccccc2O1)COCc1cccs1` (stereo unspecified), the inhibition is 0%.

Regarding `N#CC1=C(N)OC(c2ccccc2)=C(C#N)C1c1ccc2c(c1)OCO2` (stereo unspecified), the inhibition is 0%.

For the compound `CN(C)c1ccc2c(c1)OC(N)=C(C#N)C2c1cccc(F)c1` (stereo unspecified), the inhibition was 0%.

As to `COc1ccc(Cl)cc1C(=O)NCCc1ccc(S(=O)(=O)NC(=O)NC2CCCCC2)cc1`, the inhibition is 0%.

For the compound `COc1ccc(NC(=O)Nc2ccc(N3CCCC3=O)cc2)cc1OC`, the inhibition is 0%.

Take `CCCc1ccc(S(=O)(=O)NCCc2ccncc2)cc1`: the inhibition is 0%.

On to `CC1CN(S(=O)(=O)c2cccc(C(=O)OCc3cc(=O)oc4cc(O)ccc34)c2)CC(C)O1` (stereo unspecified), for which the inhibition was 7%.

For the compound `CCCCn1cnc2c(c1=O)c1nc3ccccc3nc1n2Cc1ccc2c(c1)OCO2`, the inhibition was 0%.

As for `COc1ccc(N2C(N)=C(C#N)C(c3cccnc3)C3=C2CC(C)(C)CC3=O)cc1` (stereo unspecified), the inhibition is 0%.

On to `Cc1c(C2Nc3ccccc3NC3=C2C(=O)CC(C)(C)C3)cnn1C` (stereo unspecified), for which the inhibition was 2%.

`COC(=O)[C@@H](N)Cc1ccc(O)cc1`: the inhibition was 0%.

For `O=S(=O)(c1ccccc1)N1CCN(S(=O)(=O)c2ccccc2)C1`, the inhibition is 0%.

Regarding `Cc1nc2sc(C(c3cccs3)N3CCOCC3)c(O)n2n1` (stereo unspecified), the inhibition is 0%.

Take `Cc1ccc2c(c1)C1CCCC3C1N2CC(=O)N3Cc1ccccc1` (stereo unspecified): the inhibition was 0%.

In the case of `C=CCNc1nnc(SC2CC(=O)N(c3ccc(OC)cc3)C2=O)s1` (stereo unspecified), the inhibition was 0%.

For the compound `CN(CC(=O)Nc1sccc1C#N)C1CCCCC1`, the inhibition was 0%.

For `O=C(NCc1n[nH]c(=S)n1-c1ccc(F)cc1)c1ccco1`, the inhibition was 0%.

Consider `CCOc1ccc(-c2nnn(CCC(=O)O)n2)cc1OC`, for which the inhibition was 0%.

For `CCN(CC)c1nc2cc(OC)ccc2cc1C#N`, the inhibition was 0%.

Take `Cc1ccccc1NC(=O)c1ccc(NC(=O)c2ccco2)cc1`: the inhibition is 0%.

As to `Cc1cc(C)nc(N2CCCC(C(=O)Nc3ccc4c(c3)OCO4)C2)n1` (stereo unspecified), the inhibition is 0%.

`COc1ccc(OC)c(C2=NOC(C(=O)NCCN3CCOCC3)C2)c1` (stereo unspecified): the inhibition is 0%.

With `CC(C)n1nc(C(=O)Nc2nc3ccc(S(C)(=O)=O)cc3s2)c2ccccc2c1=O`, the inhibition was 0%.

Regarding `O=C(Nc1cccnc1)Nc1ccccn1`, the inhibition is 0%.

As for `CCOC(=O)C1CN(S(=O)(=O)c2ccc(C)cc2)CCN1S(=O)(=O)c1ccc(C)cc1` (stereo unspecified), the inhibition is 0%.

`Nc1nonc1-n1nnc(C(=O)c2ccccc2)c1-c1ccccc1`: the inhibition was 0%.

Take `N#Cc1c(/N=C/c2cccs2)sc2c1CCCCC2`: the inhibition was 0%.

For `COc1ccc(/C=N/n2c(SC)nnc2-c2ccccc2)cc1C`, the inhibition was 0%.

`Cc1cc(NC(=O)CSc2nccn2-c2ccc(F)cc2)no1`: the inhibition was 5%.

On to `Cc1cc(NCCN2CCOCC2)n2nc(C)c(-c3ccccc3)c2n1`, for which the inhibition was 0%.

For the compound `COc1ccc(N2CCN(CCCNC(=O)CC3Oc4ccc(C)cc4NC3=O)CC2)cc1` (stereo unspecified), the inhibition was 0%.

With `O=C(CCNS(=O)(=O)c1cccc2nsnc12)Nc1ccc2c(c1)OCCO2`, the inhibition is 0%.

As to `CC(C)CC(=O)Nc1ccccc1-c1nnn(CC(=O)N2CCOCC2)n1`, the inhibition is 0%.

For `CCOCCCNC(=O)C(c1ccccc1)N(Cc1ccc2c(c1)OCO2)C(=O)CNC(C)=O` (stereo unspecified), the inhibition was 1%.

For `CC1CCN(C(=O)CSc2nnc(-c3ccc(S(=O)(=O)N4CCOCC4)cc3)n2C)CC1`, the inhibition is 4%.

As for `CC(=O)C1=C(O)C(=O)N(Cc2ccco2)C1c1ccc(F)cc1` (stereo unspecified), the inhibition was 10%.

As to `COc1ccc(C(=O)NCCC(C)C)cc1S(=O)(=O)N1CCOCC1`, the inhibition was 9%.

As for `Nc1cc(-c2ccccc2)ccc1O`, the inhibition is 1%.

For the compound `Cc1ccc(Cn2nnc(C(=O)Nc3cccc(C)c3C)c2N)cc1`, the inhibition was 5%.

For `CCOC(=O)N1CCC(NC(=O)CCC(=O)N2CC(C)Oc3ccc(Cl)cc32)CC1` (stereo unspecified), the inhibition is 2%.

On to `COC(=O)c1ccc(COc2ncnc3c(Cl)cc(Cl)cc23)o1`, for which the inhibition was 0%.

With `COc1cccc(NC(=O)Nc2cccs2)c1`, the inhibition was 0%.

As for `CCOC(=O)c1ccc(N2Cc3cc(C)c(C)cc3C2)cc1O`, the inhibition was 2%.

As to `O=C1CS/C(=N\C(=O)N2c3ccccc3Sc3ccccc32)N1`, the inhibition was 0%.

Regarding `COc1cccc(-c2cc(C(=O)N3CCc4ccccc4C3)no2)c1`, the inhibition was 10%.

`COC(=O)c1ccc2ncccc2c1`: the inhibition is 0%.

With `CCc1cc(C(=O)OC)c(NC(=O)CCC(=O)O)s1`, the inhibition is 2%.

`CCn1cc(C(=O)O)c(=O)c2cc(F)c(N3CCNCC3)cc21`: the inhibition is 0%.

On to `O=S(=O)(NCCc1ccccc1F)c1cccc(S(=O)(=O)N2CCOCC2)c1`, for which the inhibition is 0%.

On to `Cc1cc(C)c(-c2cc(C(=O)Nc3c(C)n(C)n(-c4ccccc4)c3=O)[nH]n2)c(O)c1`, for which the inhibition was 0%.

`CN(C)c1ccc(C2C3=C(CCCC3=O)OC3=C2C(=O)CCC3)cc1`: the inhibition is 0%.

`Cc1oc(C(=O)O)cc1CSCc1cc(C(=O)O)c(C)o1`: the inhibition is 2%.

As for `Cc1ccc(-c2cc(C(=O)O)n[nH]2)o1`, the inhibition was 0%.

For `Nc1nc(SCCOc2ccccc2)n[nH]1`, the inhibition was 0%.

As for `CCOC(=O)C1C2C=CC3(CN(c4cccc(Cl)c4)C(=O)C13)O2` (stereo unspecified), the inhibition was 0%.

Consider `COC(=O)CSc1nnc(-c2ccc(OC)cc2OC)o1`, for which the inhibition was 0%.

With `Cc1ccsc1C1C2=C(CCCC2=O)Nc2ncnn21` (stereo unspecified), the inhibition is 0%.

Consider `N#C/C(C(=O)c1ccccc1)=C1/CCCN1`, for which the inhibition is 3%.

Regarding `Cc1cc(/C=c2/sc3nc4ccccc4n3c2=O)c(C)n1-c1ccccn1`, the inhibition was 1%.

As to `Cn1c(=O)c2c(nc(SCC(=O)NCc3ccco3)n2C)n(C)c1=O`, the inhibition is 0%.

For `COc1ccc(NC(=O)CN2CCN(S(=O)(=O)c3ccc(Cl)cc3)CC2)cc1`, the inhibition is 13%.

Turning to `Cc1cc(C)c(Cn2c(=O)n(CCCC(=O)NCc3ccco3)c(=O)c3ccccc32)c(C)c1`, the inhibition was 7%.

As for `O=C(OCc1cccs1)c1ccccc1NS(=O)(=O)c1ccc2c(c1)OCCO2`, the inhibition was 0%.

Regarding `COCCN(C(=O)Cn1nnc2ccccc21)C(C(=O)NC1CCCC1)c1cc(OC)ccc1OC` (stereo unspecified), the inhibition was 6%.

Consider `O=c1ccc(S(=O)(=O)N2CCC(Cc3ccccc3)CC2)c[nH]1`, for which the inhibition was 0%.

`CCCCOc1ccc(-c2nnn(CC(=O)Nc3ncc(CC(=O)OCC)s3)n2)cc1`: the inhibition was 2%.

Take `COc1cc(S(=O)(=O)NC2CCCCC2C)ccc1Cl` (stereo unspecified): the inhibition is 0%.

For the compound `Cc1ccc(C(=O)CC2(O)C(=O)N(CN3CCOCC3)c3ccccc32)cc1` (stereo unspecified), the inhibition was 7%.

For `CCOc1ccc(N(CC(=O)NC2CCCC2)S(=O)(=O)c2c(C)[nH]c(=O)[nH]c2=O)cc1`, the inhibition was 0%.

For `O=S(=O)(c1ccc(OCC(O)CN2CCN(c3ccccc3)CC2)cc1)N1CCOCC1` (stereo unspecified), the inhibition is 7%.

As to `CCCC1C(C#N)=C(N)Oc2n[nH]c(C(C)(C)C)c21` (stereo unspecified), the inhibition was 0%.

For the compound `CCNc1oc(COc2cccc(C)c2)nc1C#N`, the inhibition is 5%.

`O=C(CCSc1ccccc1)Nc1ccc(S(=O)(=O)N2CCOCC2)cc1`: the inhibition was 7%.

Take `CCOc1ccc(C(=O)CN2CCN(S(=O)(=O)c3ccc(OC)cc3)CC2)cc1`: the inhibition was 1%.

`CCCOC(=O)c1[nH]c2c(c1C)C(=O)CC(c1ccc(OC)c(OC)c1)C2` (stereo unspecified): the inhibition is 0%.

For `O=C(C1CCCO1)N1CCN(C(c2ccccc2)c2ccccc2)CC1` (stereo unspecified), the inhibition was 0%.

In the case of `COc1ccc(-c2cc(C(=O)NCCc3ccccc3)no2)cc1OC`, the inhibition was 4%.

For `CCOC(=O)c1c(NC(=O)CSc2nnc(-c3ccc(OC)cc3)o2)sc2c1CCC2`, the inhibition is 3%.

For `COc1ccc(Cn2c(N)c(C#N)c3nc4ccccc4nc32)cc1OC`, the inhibition was 1%.

As to `OC1(c2cccc(C(F)(F)F)c2)CCN(c2ccc(-c3ccccc3)nn2)CC1`, the inhibition is 0%.

`COc1ccc(NC(=O)Cn2nnc(-c3ccccc3F)n2)cc1Cl`: the inhibition is 0%.

In the case of `Nc1nc(C2C(=O)CCCC2=O)cs1`, the inhibition is 0%.

As to `COCCNC(=O)Cn1cc2c(n1)CCCCC2`, the inhibition is 1%.

As for `O=C(NCc1ccco1)c1ccccc1Nc1ccc(F)cc1`, the inhibition was 0%.

For the compound `CCC(=O)Nc1cccc(Br)c1`, the inhibition was 2%.

In the case of `Cc1ccc(-n2nc3cc(Cl)c(NC(=O)c4ccco4)cc3n2)cc1`, the inhibition was 3%.

Turning to `CN(C)C(=O)CN(C)S(=O)(=O)c1ccc(Cl)cc1`, the inhibition was 0%.

Turning to `CCOc1ccccc1N1CC(O)=C(c2nc3ccccc3s2)C1=N`, the inhibition was 9%.

For `CCc1nnc(SCc2cn3c(C)cc(C)nc3n2)n1N`, the inhibition was 0%.

Take `Cc1cc(C)nc(SCc2ccc3nonc3c2)n1`: the inhibition was 1%.

Regarding `CCN1C(=O)c2ccccc2S(=O)(=O)c2ccc(C(=O)NCc3cccnc3)cc21`, the inhibition was 0%.

For the compound `CN(Cc1ccccc1)Cc1nc2c([nH]1)c(=O)[nH]c(=O)n2C`, the inhibition is 7%.

For the compound `CCOc1ccc(NC(=O)CCN2CCN(c3ccccc3)CC2)cc1`, the inhibition is 0%.
